Calls of active or inactive are those of the source. Unless noted, how the calls were made is not given here.
Experiments:
[1] = tested on: Wnt5a (protein binding on small-molecule microarray); experiment: small molecules binding Wnt5a protein – biophysical, small-molecule microarray, 635/667 nm fluorescence, primary screen (AID 1142); settings: 635 nm fluorescence, higher = more signal;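 further: fluorescence read at 667 nm with signal to noise per printed feature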
[2] = ATP-based viability of Huh7 replicon cells – cell-based, CellTiter-Glo luminescence, basal, 48 h, cytotoxicity control for HCV replication inhibitor project, primary screen (AID 1143); settings: higher = more signal, called active from +8 up or from −8 down;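 further: Huh7 hepatoma cells carrying a hepatitis C replication reporter with no stimulus; test concentration not given here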
[3] = Pseudomonas biofilm growth suppression – PAO1 strain, BacTiter-Glo luminescence, LB-PBS, primary screen (AID 1144); settings: P. aeruginosa PAO1 biofilm, 12 h, higher = more signal
[4] = basal CRE-LacZ reporter activity in PC12 – cell-based, unstimulated, primary screen (AID 1145); settings: no forskolin, luminescence, 4.5 h, higher = more signal, called active from +8 up or from −8 down
[5] = forskolin-driven CRE-LacZ activity in PC12 – cell-based, CRE-LacZ reporter, forskolin-stimulated, primary screen (AID 1146); settings: luminescence, 4.5 h, higher = more signal, called active from +8 up or from −8 down;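 further: PC12 cells with 6xCRE LacZ reporter stimulated by forskolin 10 µM; beta-galactosidase reporter signal reflecting CREB driven transcription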
[6] = target: Streptavidin (Streptomyces avidinii) (UniProt P22629); experiment: compounds binding control protein streptavidin – biophysical, small-molecule microarray, 635/667 nm fluorescence, artefact control for SMM compound annotation, primary screen (AID 1147); settings: higher = more signal;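 further: signal reflects streptavidin binding to arrayed compounds as a control protein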
[7] = probe aInhba binding on compound microarray – biochemical, small-molecule microarray, 635/667 nm fluorescence, primary screen (AID 1148); settings: higher = more signal;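 further: score merges 667nm spot fluorescence with signal-to-noise for antibody binding to printed compounds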
[8] = target: Torsin-1A (Homo sapiens) (UniProt O14656); experiment: TOR1A wild-type binding on microarray – cell lysate, small-molecule microarray, lysate, 635/667 nm, primary screen (AID 1149); settings: COS7 hTOR1A-WT lysate, 635 nm fluorescence, higher = more signal
[9] = target: Torsin-1A (Homo sapiens) (UniProt O14656); experiment: torsin A mutant lysate binding on microarrays – cell lysate, small-molecule microarray, COS7 lysate, 635/667 nm fluorescence, primary screen (AID 1150); settings: COS7 hTOR1A mutant lysate, 635 nm fluorescence, higher = more signal;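 further: score pools 667 nm emission and signal to noise measuring lysate protein binding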
[10] = tested on: Sonic hedgehog protein (Shh); experiment: Sonic hedgehog microarray binding compounds – biochemical, small-molecule microarray, 635/667 nm fluorescence, primary screen (AID 1151); settings: 635 nm fluorescence, higher = more signal;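 further: Shh protein binding to compounds spotted on small-molecule microarray slides; score combines spot fluorescence intensity with signal-to-noise across triplicate slides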
[11] = optical density shifts of acrAB sulA E. coli – strain DRC41, OD650, 48 h, E. coli filamentation inducer project, primary screen (AID 1152); settings: higher = more signal, called active from +8 up or from −8 down;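 further: E. coli MC1000 strain DRC41 lacking acrAB efflux pump and sulA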
[12] = probe aLefty1 binding on compound microarray – biochemical, small-molecule microarray, 635/667 nm fluorescence, primary screen (AID 1153); settings: higher = more signal;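 further: score merges spot fluorescence with signal-to-noise ratio from the scanned slide images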
[13] = plasmodial surface anion channel blockers, osmotic lysis – cell-based, P. falciparum Indochina, OD700, 1 h, primary screen (AID 1154); settings: P. falciparum Indochina infected RBC osmotic lysis, higher = more signal, called active from +8 up or from −8 down
[14] = plasmodial surface anion channel blockers, osmotic lysis – cell-based, P. falciparum Indochina, OD700, 2 h, primary screen (AID 1155);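 further: lysis reports solute entry through the parasite surface anion channel PSAC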; settings: P. falciparum Indochina infected erythrocytes, higher = more signal, called active from +8 up or from −8 down
[15] = changes in parasitized red cell lysis, either direction – P. falciparum Indochina, OD700, 3 h, PSAC antagonist project, primary screen (AID 1156); settings: P. falciparum-infected erythrocytes, osmotic lysis, higher = more signal, called active from +8 up or from −8 down
[16] = plasmodial surface anion channel blockers, osmotic lysis – cell-based, P. falciparum Indochina, OD700, 18 h, primary screen (AID 1157); settings: P. falciparum Indochina infected erythrocytes, osmotic lysis OD700, 18 h; higher = more signal, called active from +8 up or from −8 down
[17] = S6 kinase pathway phospho-S6 level changes – cell-based, A549, cytoblot, luminescence, serum-stimulated, primary screen (AID 1158); settings: 5 h, higher = more signal;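 further: serum-stimulated A549 lung adenocarcinoma cells; signal is phosphorylated S6 detected by cytoblot immunostaining with HRP secondary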
[18] = target: NADPH oxidase 2 (Homo sapiens) (UniProt P04839); experiment: compounds shifting NOX2 Amplex Red fluorescence – cell-based, HEK293-NOX2, PMA-stimulated, NOX inhibitor project, primary screen (AID 1159); settings: 45 min, higher = more signal, called active from +8 up or from −8 down; further: test concentration not given here
[19] = target: NADPH oxidase 4 (Homo sapiens) (UniProt Q9NPH5); experiment: compounds shifting NOX4 Amplex Red fluorescence – cell-based, HEK293-NOX4, tetracycline-induced, NOX inhibitor project, primary screen (AID 1160); settings: HEK293-NOX4, Amplex Red H2O2 fluorescence, 45 min; higher = more signal, called active from +8 up or from −8 down
[20] = target: NADPH oxidase 5 (Homo sapiens) (UniProt Q96PH1); experiment: compounds shifting NOX5 Amplex Red fluorescence – cell-based, HEK293-NOX5, NOX inhibitor project, primary screen (AID 1161); settings: HEK293-NOX5, ionomycin, 45 min, higher = more signal
Sequence of NADPH oxidase 5 (Homo sapiens) (Q96PH1 whole entry, looked up): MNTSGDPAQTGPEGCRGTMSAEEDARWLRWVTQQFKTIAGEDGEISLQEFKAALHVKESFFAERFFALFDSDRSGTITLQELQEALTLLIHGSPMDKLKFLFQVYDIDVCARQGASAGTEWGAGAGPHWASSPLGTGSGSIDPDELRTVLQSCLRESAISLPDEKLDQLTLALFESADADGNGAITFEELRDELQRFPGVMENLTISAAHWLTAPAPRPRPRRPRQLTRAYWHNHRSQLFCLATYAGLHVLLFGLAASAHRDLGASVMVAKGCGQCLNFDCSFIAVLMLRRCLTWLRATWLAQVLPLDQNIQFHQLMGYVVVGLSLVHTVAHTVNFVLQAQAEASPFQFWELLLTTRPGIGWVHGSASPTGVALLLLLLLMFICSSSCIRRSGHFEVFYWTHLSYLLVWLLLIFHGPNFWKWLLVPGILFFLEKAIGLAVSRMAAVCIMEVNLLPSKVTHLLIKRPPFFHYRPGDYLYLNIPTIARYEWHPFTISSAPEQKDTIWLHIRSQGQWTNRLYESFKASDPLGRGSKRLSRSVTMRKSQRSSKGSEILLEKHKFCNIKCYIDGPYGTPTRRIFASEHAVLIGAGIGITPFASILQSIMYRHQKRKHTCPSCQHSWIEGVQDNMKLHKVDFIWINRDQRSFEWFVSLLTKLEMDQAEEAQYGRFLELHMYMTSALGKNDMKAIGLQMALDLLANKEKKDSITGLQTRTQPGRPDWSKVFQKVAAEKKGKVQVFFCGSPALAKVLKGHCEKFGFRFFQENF

Sequence of NADPH oxidase 2 (Homo sapiens) (P04839 whole entry, looked up): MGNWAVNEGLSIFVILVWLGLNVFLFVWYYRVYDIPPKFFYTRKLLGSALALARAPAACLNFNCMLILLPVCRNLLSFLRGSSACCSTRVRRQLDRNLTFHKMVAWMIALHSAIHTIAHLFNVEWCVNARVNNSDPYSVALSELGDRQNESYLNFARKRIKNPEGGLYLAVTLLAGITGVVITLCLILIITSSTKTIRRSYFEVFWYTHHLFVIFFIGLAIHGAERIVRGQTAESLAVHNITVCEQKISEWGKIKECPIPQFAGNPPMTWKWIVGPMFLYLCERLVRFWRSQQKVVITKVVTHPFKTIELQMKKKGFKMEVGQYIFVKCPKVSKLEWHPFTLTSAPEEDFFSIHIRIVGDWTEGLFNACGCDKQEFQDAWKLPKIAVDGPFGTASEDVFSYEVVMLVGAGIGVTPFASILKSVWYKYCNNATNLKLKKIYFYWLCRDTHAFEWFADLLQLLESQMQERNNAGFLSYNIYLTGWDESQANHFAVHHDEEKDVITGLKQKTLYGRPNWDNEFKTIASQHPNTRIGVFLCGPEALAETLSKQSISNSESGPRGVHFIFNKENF
Sequence of NADPH oxidase 4 (Homo sapiens) (Q9NPH5 whole entry, looked up): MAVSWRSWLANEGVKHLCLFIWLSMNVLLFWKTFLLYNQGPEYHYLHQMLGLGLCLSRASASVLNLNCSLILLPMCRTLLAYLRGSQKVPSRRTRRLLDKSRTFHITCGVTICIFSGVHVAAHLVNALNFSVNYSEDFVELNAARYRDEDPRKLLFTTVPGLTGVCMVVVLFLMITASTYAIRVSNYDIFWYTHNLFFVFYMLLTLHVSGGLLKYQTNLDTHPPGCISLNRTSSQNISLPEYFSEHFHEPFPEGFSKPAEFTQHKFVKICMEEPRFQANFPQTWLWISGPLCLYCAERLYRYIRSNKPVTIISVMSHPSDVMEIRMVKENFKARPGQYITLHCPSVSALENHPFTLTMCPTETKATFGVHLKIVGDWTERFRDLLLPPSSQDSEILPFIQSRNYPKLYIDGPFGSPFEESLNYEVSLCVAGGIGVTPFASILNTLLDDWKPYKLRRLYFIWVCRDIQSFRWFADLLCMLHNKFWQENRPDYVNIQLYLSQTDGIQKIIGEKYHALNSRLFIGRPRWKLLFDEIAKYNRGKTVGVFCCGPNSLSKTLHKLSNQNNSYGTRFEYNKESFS
Sequence of Torsin-1A (Homo sapiens) (O14656 whole entry, looked up): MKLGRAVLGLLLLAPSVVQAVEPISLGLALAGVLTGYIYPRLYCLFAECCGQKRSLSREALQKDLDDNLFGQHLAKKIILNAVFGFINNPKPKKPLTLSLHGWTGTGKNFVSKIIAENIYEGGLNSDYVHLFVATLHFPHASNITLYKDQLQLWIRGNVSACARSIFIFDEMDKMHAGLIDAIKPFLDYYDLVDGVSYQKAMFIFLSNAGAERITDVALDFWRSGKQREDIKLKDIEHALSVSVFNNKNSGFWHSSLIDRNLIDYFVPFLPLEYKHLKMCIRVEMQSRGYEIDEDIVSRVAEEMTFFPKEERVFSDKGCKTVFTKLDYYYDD
Sequence of Streptavidin (Streptomyces avidinii) (P22629 whole entry, looked up): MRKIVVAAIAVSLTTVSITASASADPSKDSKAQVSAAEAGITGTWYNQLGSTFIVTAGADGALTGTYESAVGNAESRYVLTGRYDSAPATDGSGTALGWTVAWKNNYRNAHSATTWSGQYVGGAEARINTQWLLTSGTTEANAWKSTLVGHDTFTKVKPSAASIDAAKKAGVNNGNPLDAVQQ

| SMILES | composite z-score [1] | z-score [2] | z-score [3] | z-score [4] | z-score [5] | composite z-score [6] | composite z-score [7] | composite z-score [8] | composite z-score [9] | composite z-score [10] | z-score [11] | composite z-score [12] | z-score [13] | z-score [14] | z-score [15] | z-score [16] | z-score [17] | z-score [18] | z-score [19] | z-score [20] |
| --- | --- | --- | --- | --- | --- | --- | --- | --- | --- | --- | --- | --- | --- | --- | --- | --- | --- | --- | --- | --- |
| CN(C)CCCNC(=O)[C@@H]1c2ccccc2C(=O)N(Cc2ccccc2C(F)(F)F)[C@H]1c1ccc(CO)cc1 | 0.0246 | -0.574 (inactive) | 0.405 (inactive) | -0.206 (inactive) | -0.951 (inactive) | -0.734 | -0.16 | 0.0406 | -0.0393 | 0.547 | 1.77 (inactive) | -0.103 | 2.54 (inactive) | 0.793 (inactive) | 1.21 (inactive) | 0.64 (inactive) | -0.0975 | 0.383 (inactive) | 1.03 (inactive) | 1.11 |
| O=C1C[C@@](C(=O)NC2CC2)(c2ccc([N+](=O)[O-])cc2)[C@@H](c2ccc(CO)cc2)N1C1CCCCC1 | 0.755 | -5.6 (inactive) | -2.4 (inactive) | 0.118 (inactive) | -0.0595 (inactive) | -0.124 | -0.212 | -0.204 | 0.466 | 2.18 | 1.25 (inactive) | 0.345 | 1.97 (inactive) | -0.0047 (inactive) | 0.736 (inactive) | -0.115 (inactive) | 3.97 | -1.06 (inactive) | -3.7 (inactive) | -5.08 |
| COCC(=C=CC[C@H](O)c1ccccc1OCCO)C[C@H](O)COCc1ccccc1 | 1.16 | -0.729 (inactive) | 1.27 (inactive) | 5.1 (inactive) | 0.497 (inactive) | 0.259 | 0.0541 | 1.29 | 1.13 | 1.73 | -0.186 (inactive) | 0.131 | 9.07 (active) | 1.07 (inactive) | 0.287 (inactive) | 0.896 (inactive) | -0.408 | 0.0204 (inactive) | -1.22 (inactive) | -1.92 |
| Cc1ccc(C(C)CC(O)C2C=CC3C(=O)N(C)C(=O)C3N2Nc2ccccc2)o1 (stereo not given) | 0.342 | -0.206 (inactive) | -0.368 (inactive) | 0.25 (inactive) | 0.471 (inactive) | 0.0989 | 0.0588 | 0.371 | -0.139 | 1.08 | -2.23 (inactive) | 0.356 | 2.46 (inactive) | 0.962 (inactive) | 0.684 (inactive) | 1.17 (inactive) | -1.4 | -1.73 (inactive) | -4.75 (inactive) | -3.53 |
| CCOC(=O)c1cn(C[C@H](Cc2ccccc2)NC(=O)N[C@H](CO)CCc2oc(C(C)=O)c(C(=O)OC)c2C(=O)OC)nn1 | 0.0532 | -2.84 (inactive) | 0.279 (inactive) | 1.4 (inactive) | -0.158 (inactive) | 0.486 | -0.0762 | 0.439 | 0.692 | 1.63 | -0.427 (inactive) | 0.143 | 1.14 (inactive) | -1.06 (inactive) | 0.661 (inactive) | -0.473 (inactive) | 0.0878 | -3.04 (inactive) | -3.25 (inactive) | -1.9 |
| CC(C)(C)N1CC=CC23O[C@@H]4/C=C\CCCOC(=O)C4[C@H]2C(=O)N(CCCCCO)[C@@H]3C1=O (stereo not given in full) | -0.552 | -0.0495 (inactive) | 1.27 (inactive) | 0.191 (inactive) | -0.311 (inactive) | -0.573 | -0.258 | -0.185 | -1.33 | -0.58 | -0.81 (inactive) | -0.191 | 0.373 (inactive) | 0.135 (inactive) | -1.09 (inactive) | 0.0116 (inactive) | -0.786 | 1.16 (inactive) | 0.0398 (inactive) | 1.21 |
| C=CCC(OC(C)=O)[C@@H]1[C@@H](N(Cc2cc3ccccc3o2)C(=O)c2cccc3ccccc23)c2cc(OCCCO)ccc2N1C(=O)c1ccc2ccccc2n1 (stereo not given in full) | 0.0394 | -1.35 (inactive) | -0.399 (inactive) | 2.6 (inactive) | -0.273 (inactive) | 0.0002 | -0.0131 | 0.866 | -0.661 | 0.151 | 0.595 (inactive) | -0.239 | 1.53 (inactive) | 0.26 (inactive) | 0.266 (inactive) | 0.506 (inactive) | 0.231 | 0.889 (inactive) | -0.605 (inactive) | -1.64 |
| CCCCC(=C=CC[C@H](O)c1ccc(CO)o1)CCO | 0.0119 | 0.0865 (inactive) | 0.0836 (inactive) | 0.96 (inactive) | 1.56 (inactive) | -0.144 | -0.128 | 1.39 | 0.587 | 1.69 | -0.258 (inactive) | -0.0445 | 2 (inactive) | 0.278 (inactive) | 0.517 (inactive) | 0.134 (inactive) | -0.189 | 0.802 (inactive) | -0.0669 (inactive) | -0.395 |
| O=C1C2C=CC(C(O)C3CCCCC3)N(n3cnnc3)C2C(=O)N1Cc1ccccc1 (stereo not given) | 0.364 | -4.7 (inactive) | -1.2 (inactive) | -0.135 (inactive) | -0.233 (inactive) | 0.203 | 0.229 | 0.187 | 0.64 | 1.65 | 0.253 (inactive) | 0.375 | 2.45 (inactive) | -0.471 (inactive) | 0.312 (inactive) | -1.6 (inactive) | 1.75 | -4 (inactive) | -0.921 (inactive) | -5.07 |

Source: PubChem BioAssay
